Shown are actives, neighbours in structure and some others; about 6.5% of the full set was active somewhere.
VACV mCherry inh – qHTS for Stage-Specific Inhibitors of Vaccinia Orthopoxvirus: mCherry Reporter Primary qHTS; Vaccinia virus mCherry reporter infection, fluorescence; Potency, µM (highest dose often 36.5 µM), for the others: at the highest dose activity change, negative = inhibition, most hits filed as inhibitors; actives 0.63% (n = 310,000); calls by dose curve; tested in A549 cells; note: potency is the fitted concentration of half-maximal effect; nearly all actives have a fitted effect of over 35% in size
MARV entry inh – qHTS for inhibitors of binding or entry into cells for Marburg Virus. Marburg virus pseudotyped entry inhibition, cell reporter. actives 1.8% (n = 300,000). Potency, µM (highest dose often 37.8 µM), without a hit: at the top dose activity change, negative = inhibition, most hits filed as inhibitors. AID 540276, 2011; calls by dose curve; tested in HEK293 cells; note: potency is the fitted concentration of half-maximal effect
LASV entry inh – qHTS for Inhibitors of binding or entry into cells for Lassa Virus; actives 1.2% (n = 300,000); Lassa virus pseudotype entry inhibition, cell reporter; AID 540256, 2011; Potency, µM (series often up to 37.9 µM), without a hit: at the top dose activity change, negative = inhibition, usual class: inhibitors; calls by dose curve; tested in HEK293 cells; note: potency is the fitted concentration of half-maximal effect; nearly all actives have a fitted effect of over 50% in size
VACV Venus inh – qHTS for Stage-Specific Inhibitors of Vaccinia Orthopoxvirus: Venus Reporter Primary qHTS. Vaccinia virus Venus reporter expression, fluorescence. Potency, µM (doses to about 36.5 µM), for the others: at the highest dose activity change, negative = inhibition, most hits filed as inhibitors. actives 0.46% (n = 330,000); calls by dose curve; tested in A549 cells; note: potency is the fitted concentration of half-maximal effect; nearly all actives have a fitted effect of over 30% in size
HCMV inh – qHTS Assay for inhibitors of the human cytomegalovirus (HCMV); HFF cells, HCMV-luciferase reporter, 72 h; active compounds read low; activity change, negative = inhibition, % at 57.5 µM; actives 4.5% (n = 410,000); AID 1259415, 2018; in the data active = activity change below about -60%; inconclusive = no clear call, values can overlap the other calls; inactive = above about -39%
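Luciferase read-out from HCMV-luciferase-infected HFFs (MOI 1 PFU/cell) 72 h post infection at 37C; compounds added after 16 h cell attachment; activity normalized between buffer-only basal and Salinomycin (10uM) inhibitor controls.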
FMDV antiviral – High Throughput Screening for Foot and Mouth Disease Virus Antivirals. FMDV antiviral cell-based qHTS. Potency, µM (series often up to 57.9 µM), for the others: at the highest dose activity change, negative = inhibition, most hits filed as inhibitors. actives 1.2% (n = 410,000). AID 1159524, 2015; calls by dose curve; tested in HEK293T cells; note: read-out not given here; potency is the fitted concentration of half-maximal effect; nearly all actives have a fitted effect of over 45% in size
Numbers without * were called inactive; i = inactive; u = inconclusive; x = no result shown; ! = not active in a repeat; [ ] = dose if it differs, or a comment. % is set by controls: 0 for no effect and ±100 for the full control effect.

SMILES	VACV mCherry inh	MARV entry inh	LASV entry inh	VACV Venus inh	HCMV inh	FMDV antiviral
COc1ccccc1NC(=S)N(Cc1ccccn1)Cc1ccccc1Cl	8%	u	2%	10%	-63*	26%
Cc1ccc(NC(=S)Nc2cc(-c3ccccc3)[nH]n2)cc1Cl	-21%	-21%[46.1 µM]	x	-10%	-72*	1%
CCCSc1cc(NCCOC(=O)CCC)c([N+](=O)[O-])c2nonc12	-23%	-2%	-6%	-13%	u	0%
O=c1[nH]c2ccccc2n1C1CCN(CCCC(c2ccc(F)cc2)c2ccc(F)cc2)CC1	-14%	12µM*!	10µM*!	u	u	u
COc1ccc(C2c3[nH]c4ccccc4c3C[C@H]3C(=O)N(c4ccccc4C(=O)NCCN4CCOCC4)C(=O)N23)cc1 (stereo partly specified)	-9%	x	x	3%	14	1%
COc1ccc(/C=N/Nc2cc(N(C)C)nc(N(C)C)n2)cc1	-23%	4.5µM*	u	-29%	36	u
OCCNCc1cc(Br)ccc1OCc1ccccc1Cl	-1%	u	-17%	-22%	-61*	u
Cc1onc(-c2ccccc2Cl)c1C(=O)N(C)C1CCCCC1	u	x	x	-25%	-66*	-8%
COc1cccc(Nc2ncc3nc(-c4ccccc4)c(=O)n(Cc4cccs4)c3n2)c1	x	x	x	x	x	-2%
CC(C)(C)NC(=O)C(c1ccccc1)n1c(-c2ccccc2Br)nc2ccccc21 (stereo unspecified)	x	x	x	x	54	x
O=C(c1cccs1)N1CCN(C(=O)c2cccs2)C1=S	u	u	u	u	u	35µM*
S=C(c1ccc(-c2ccccc2)cc1)N1CCOCC1	-1%	u	-2%[46.1 µM]	-6%	-83*	3%
NC(Cc1ccc(Cl)cc1)c1csc(Nc2ncccn2)n1 (stereo unspecified)	10µM*	x	x	7.9µM*	0	-18%
Cc1ccc(C)c(NC(=O)c2cc(-c3cc(C)c(C)cc3O)n[nH]2)c1	x	x	x	x	-78*	46%
Nc1ccc2cc3ccccc3cc2c1	i	x	x	-3%	13	31%
O=C(Nc1nnc(-c2ccccc2)o1)c1ccc(Cl)cc1	-6%	13µM*	u	-6%	21	8%
O=C(Cc1ccc(Cl)cc1)NCCc1c[nH]c2ccccc12	x	x	x	x	15	-20%
Cc1ccc(NC(=S)NC(NC(=O)c2ccccc2)C(Cl)(Cl)Cl)c(C)c1 (stereo unspecified)	u	u	u	u	-68*	u
Cc1ccc(C(=O)NCCn2cc(SCC(=O)N3CCOCC3)c3ccccc32)cc1	-3%	-1%	x	-28%	-63*	-17%
C[C@H](CO)N1C[C@H](C)[C@@H](CN(C)Cc2ccc(-c3ccccc3)cc2)Oc2ncc(C#C[C@@H](C)O)cc2C1=O	u	x	x	-30%	6	2%
COc1ccc(Cn2cc(CN3[C@@H](c4ccccc4)COc4cc(Br)ccc4S3(=O)=O)nn2)cc1	x	x	x	x	-14	x
O=C(C#Cc1ccccc1)Nc1cccc(F)c1	3.5µM*	u	11µM*	u	-104*	33%
C=CCN1CC(COCCCC)Oc2ccc(Cl)cc2S1(=O)=O (stereo unspecified)	x	x	x	x	-31	x
COCc1ccc(CN2CCOc3ccc(C4=Cc5ccccc5C4)cc3C2)o1	-14%	x	x	-9%	x	45%
C=CCNC(=O)CSc1nnc(C(CC)N(C)C)n1C1CCCCC1 (stereo unspecified)	x	x	x	x	0	-3%
Fc1ccccc1N1CCN(c2ncnc3c2nc2n3CCCC2)CC1	-13%	x	-2%[46.1 µM]	-29%	-63*	u
Cc1cc(C)c(S(=O)(=O)Nc2ccc(C(N)=O)cc2)c(C)c1	-14%	9%[46.1 µM]	-14%	-11%	-84*	10%
